# Screens deposited in PubChem BioAssay by National Center for Advancing Translational Sciences (NCATS).
# Rows were chosen to be rich in hits. Some 3.9% of all compounds tested hit in one or more screens of this group.
# D1 antag: human D1 dopamine receptor antagonism | activity change, negative = inhibition, % at 10 µM | HEK293 TREx D1 cells, calcium flux, dopamine EC80; active compounds read low | P21728 | AID 504652 | hit rate 3.2% among 360,000; in the data active = activity change below about -30%; also: % is scaled to controls: 0 for no effect and ±100 for the full control effect
# Target sequence (P21728 whole entry, looked up): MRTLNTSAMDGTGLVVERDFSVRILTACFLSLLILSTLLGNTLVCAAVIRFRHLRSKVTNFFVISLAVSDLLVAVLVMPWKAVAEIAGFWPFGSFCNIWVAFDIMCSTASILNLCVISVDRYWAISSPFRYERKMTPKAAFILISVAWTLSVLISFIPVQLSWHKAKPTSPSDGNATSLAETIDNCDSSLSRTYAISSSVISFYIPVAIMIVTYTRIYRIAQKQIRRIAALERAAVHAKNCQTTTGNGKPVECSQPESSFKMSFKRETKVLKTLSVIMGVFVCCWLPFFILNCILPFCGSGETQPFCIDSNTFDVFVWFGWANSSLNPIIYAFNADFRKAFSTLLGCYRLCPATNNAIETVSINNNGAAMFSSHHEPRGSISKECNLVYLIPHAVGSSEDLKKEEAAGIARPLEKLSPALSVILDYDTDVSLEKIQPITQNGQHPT
#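 Tetracycline-induced HEK293 Trex D1 cells, force-coupled to calcium, dye-loaded; compounds added and read 180 s, then EC80 dopamine added and calcium flux tracked kinetically another 180 s.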
# D1 PAM: enhances dopamine response at the human D1 receptor. potentiation, % at 10 µM. HEK293 TREx D1 cells, calcium flux, dopamine EC20 potentiation. P21728. AID 504651. hit rate 0.036% among 360,000; in the data active = potentiation above about 30%; also: 0% is about no effect
# USP2a inh: inhibitors of human ubiquitin-specific protease USP2a; Potency, µM (doses to about 38.3 µM), inactives show top-dose activity change, negative = inhibition, actives largely listed as inhibitors; USP2 core, Ub-CHOP2 coupled fluorogenic reporter, 485/531; hit rate 0.01% among 330,000;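 also: potency is read from the fitted curve at half-maximal effect; plate controls were DMSO wells for no effect and full inhibition by NEM control for full effect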
#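 Deubiquitinase activity read as fluorescence (485/531 nm) after Ub-CHOP2 cleavage activates the enterokinase reporter on its substrate; USP2 core 10nM, Ub-CHOP2 and substrate 25nM each, 30min compound preincubation then 60min RT; data normalized to NEM, curves fitted.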
# Eya2 phos inh: Eya2 (human) phosphatase inhibition | O00167 | recombinant Eya2, OMFP fluorescence dephosphorylation (OMFP is methylfluorescein phosphate) | Potency, µM (top dose mostly 76.9 µM), for inactives: top-dose activity, negative = inhibition, most hits filed as inhibitors | hit rate 0.006% among 330,000 | AID 488837; also: potency is read from the fitted curve at half-maximal effect; % is scaled to controls: 0 for no effect and ±100 for the full control effect
#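 Eya2 protein (added as 0.2 uM solution) was preincubated with compound for 10 min at ambient temperature in 50 mM HEPES pH 7.5, 50 mM NaCl, 5 uM MgCl2, 0.05% BSA, 1 mM DTT. OMFP (added at 50 uM) then reacted 10 min; fluorescence read at 485/525 nm.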
# GALK inhibitor: galactokinase (human) inhibition; P51570; Purified GALK, Kinase-Glo residual ATP luminescence; Potency, µM (series often up to 57.5 µM), without a hit: at the highest dose activity change, negative = inhibition, most hits filed as inhibitors; hit rate 0.007% among 270,000; also: potency is read from the fitted curve at half-maximal effect; % is scaled to controls: 0 for no effect and ±100 for the full control effect
#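 5 nM enzyme, 35 uM ATP, 100 uM galactose, 20 mM HEPES pH8.0, 5 mM MgCl2; 1 h RT; residual ATP by Kinase-Glo Plus luminescence, qHTS format.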
# D1 ag: human D1 receptor agonism | P21728 | HEK293 T-REx D1 cells, calcium flux, agonist mode | activation, % at 2 µM | hit rate 1% among 360,000 | AID 504660; in the data active = activation above about 30%; also: 0% is about no effect
#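 Agonism was scored from calcium flux recorded over 180 s (1 read/s) after pintool compound addition, following a 10-cycle baseline. Cells were inducible force-coupled HEK293 TREx D1, plated overnight at 30 C and loaded with no-wash calcium dye.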
# * = called active by the depositor; nt = not tested or not shown; ! = not confirmed by another sample. Unless noted, calls follow the shape of the dose curve; as a rule, active = well fitted inhibition curve with a large enough effect; inconclusive = small, poorly fitted or top-dose-only effect, or effect the other way; inactive = flat fitted curve, though single readings scatter.
SMILES,D1 antag,D1 PAM,USP2a inh,Eya2 phos inh,GALK inhibitor,D1 ag
O=C(Nc1ccc(C(=O)NCCCN2CCN(c3ccc(F)cc3)CC2)cc1)C1=CSCCO1,-78*,-17,-1%,6%,-5%,62*
CN1/C(=C\C(=S)NC(=O)c2ccc([N+](=O)[O-])cc2)C(C)(C)c2ccccc21,-5,-5,-6%,-18%,0%,1
C=CCC(NCc1ccccc1)c1ccc(OC)cc1 (stereo not drawn),-34*,11,1%,11%,-1%,6
CCCCNc1cc(C)nc(NCc2ccccc2)n1,-52*,-10,2%,0%,-1%,61*
O=c1c2c([N+](=O)[O-])cc([N+](=O)[O-])cc2sn1Cc1ccccc1,-29,-5,2%,3%,nt,51*
CC(C)(C)NC(=O)c1cccc(NC(=O)CSc2ccc(Cl)cc2)c1,-59*,-11,1%,4%,nt,10
OCCCCNCc1ccc(OCc2ccccc2Cl)cc1,nt,nt,0%,-8%,-2%,nt
CCOC(=O)c1c(C)n(C)c2ccc(OCC(O)CNCCc3ccccc3)cc12 (stereo not drawn),6,-7,-2%,4%,-1%,3
COc1cccc(C(c2sc3nc(-c4ccco4)nn3c2O)N2CCN(c3ccccc3F)CC2)c1 (stereo not drawn),nt,4,nt,nt,nt,-3
CCc1ccc(-c2nc(CN3CCC(C(=O)NCc4ccc(F)cc4)CC3)c(C)o2)cc1,-10,2,5%,12%,1%,33*
COc1ccc(NC(=O)CSC2=NCCN2)cc1,-30*,-6,0%,5%,1%,2
CCN(CCN(C)C)C(=O)C1CCN(S(=O)(=O)c2c(C)noc2/C=C/c2ccccc2F)CC1,-37*,-7,3%,-9%,1%,28
Cn1c(=O)c2c(-c3ccccc3)n3c(c2n(C)c1=O)C(c1ccco1)Nc1ccccc1-3 (stereo not drawn),-31*,2,nt,nt,nt,1
COc1ccccc1NS(=O)(=O)c1cc(NC(=S)NCCN2CCOCC2)ccc1N1CCOCC1,-34*,1,0%,8%,2%,1
Cc1ccc(NC(=O)CCCc2ccccc2)c([N+](=O)[O-])c1,-48*,0,-1%,6%,-3%,2
Cc1ccc2c(n1)sc1c(-c3ccc(Br)cc3)c(C#N)c(N)nc12,-31*,-10,3%,-1%,nt,2
CSc1ncc(C(=O)NCc2cccc(C)c2)c(-c2ccccc2)n1,2,-2,nt,nt,nt,4
Cc1nnc(NC(=O)CSCc2cc(=O)c3cc(Cl)ccc3[nH]2)s1,-8,-2,nt,nt,nt,0
O=C(CSc1nc2c(cnn2-c2ccc(F)cc2)c(=O)[nH]1)Nc1ccccc1C(F)(F)F,3,1,nt,nt,nt,2
CN(C(=O)c1ccncc1)c1nnc(-c2ccccn2)s1,4,2,0%,22%,-1%,1
Cc1cc2c(s1)c1cnn(Cc3ccc(F)c(C)c3)c(=O)c1n2C,-2,6,nt,nt,nt,8
OCCCCNCc1ccc(OCc2ccccc2)cc1,5,-2,4%,-6%,0%,16
O=C(OCCN1C(=O)c2cccc3c(N4CCOCC4)ccc(c23)C1=O)c1cc(Cl)cc(Cl)c1,-9,0,8%,4%,1%,12
CCn1c(=O)sc2cc(NS(=O)(=O)c3ccc(C)cc3)ccc21,0,-4,nt,nt,nt,13
CCOC(=O)c1c(C)n(C)c2ccc(OC)c(NC(=O)CCN3CCC(Cc4ccccc4)CC3)c12,-36*,-4,-1%,-6%,-2%,9
SMILES,D1 antag,D1 PAM,USP2a inh,Eya2 phos inh,GALK inhibitor,D1 ag
CN(C)C(=O)CSc1nc2ccccc2n1Cc1ccccc1,-15,-3,-3%,6%,0%,3
O=C(Nc1ccccc1)Nc1ccc(Br)c(Cl)c1,-31*,-8,-3%,0%,-3%,26
COc1ccc(NC(=O)CSc2c(C)n[nH]c2C)cc1,-7,-1,0%,1%,0%,0
CCC(C(=O)OC)n1nnc2sc(-c3ccccc3)cc2c1=O (stereo not drawn),-2,-3,nt,nt,nt,3
O=C(O)c1cccc(S(=O)(=O)N2CCN(S(=O)(=O)c3ccc4c(c3)OCCO4)CC2)c1,-11,14,nt,nt,nt,0
COC(=O)c1ccccc1NC(=O)CNc1ccc(F)c(S(=O)(=O)N2CCOCC2)c1,-51*,2,4%,-17%,nt,0
Cc1ccc(Nc2nc(N)nc(CSc3nccn3C)n2)c(C)c1,-33*,-2,-1%,-5%,-5%,-1
CCCCNC(=O)CN1C(=O)NC2NC(=O)NC21 (stereo not drawn),-43*,-7,0%,3%,1%,0
O=c1[nH]c2ccc(S(=O)(=O)N3CCN(S(=O)(=O)c4ccc5c(c4)OCCO5)CC3)cc2[nH]c1=O,-17,-2,nt,nt,nt,1
COc1ccc(CCNC(=O)c2ccc(Cl)c(S(=O)(=O)N(C)c3ccccc3)c2)cc1,-31*,-4,0%,-11%,2%,18
CCCCOC(=O)c1ccc(NC(=O)Cc2coc3ccc(C(C)C)cc23)cc1,-5,-2,nt,nt,nt,19
O=C(Nc1ccc(F)cc1)Nc1ccc2c(c1)CCC2,-17,-7,0%,7%,-3%,2
Cc1cc(C)c(C#N)c(SCc2ccccc2[N+](=O)[O-])n1,-8,-11,0%,-25%,nt,3
CCn1c2ccccc2c2cc(NC(=O)c3cc(C)on3)ccc21,-45*,-15,0%,1%,-1%,0
COc1ccc(CNc2ncc(-c3ccc(F)cc3)n2C)cc1OC,-41*,-10,1%,-10%,1%,3
CN(C)c1oc(-c2ccc(COc3ccccc3)o2)nc1C#N,6,-1,nt,nt,nt,1
CCCOc1ccccc1C1CC(=O)NC2=C1C(=O)CCC2 (stereo not drawn),5,-4,-1%,-3%,-1%,14
COCCCNC(=O)CCc1c(C)nc2nc(-c3cc(OC)cc(OC)c3)nn2c1C,-31*,-2,nt,nt,nt,1
Cc1cccc(OCC(=O)Nc2nc3c(s2)CC(C(C)(C)C)CC3)c1C (stereo not drawn),12,-2,nt,nt,nt,14
CC(=O)c1ccc(NC(=O)Nc2ccc(NS(=O)(=O)c3ccc(C)cc3)cc2)cc1,6,-1,-7%,3%,1%,1
COc1ccc(Nc2ncc(C(=O)Nc3ccc(F)cc3F)c3ccccc23)cc1,-26,1,nt,nt,nt,4
CCOC(=O)CC(N)c1ccc(OC)cc1 (stereo not drawn),-69*,-10,4%,18%,-1%,-2
COc1ccc(Cn2c(SCc3ccc(C(=O)NC4CCCC4)cc3)nc3ccncc32)cc1,-31*,-3,nt,nt,nt,5
O=C(NCCN1CCN(c2cccc(Cl)c2)CC1)c1ccc(CSc2nc3ccncc3[nH]2)cc1,-48*,-14,-2%,4%,0%,2
